According to PubChem BioAssay (NCI):
This is part of a sample that, as a whole, favours compounds with a hit. Of some 83,000 tested, about 20% had one in any assay.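 The test compound was applied at a single concentration to cells in 96-well plates for 48 hours, and percent growth was recorded.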 Unmarked numbers belong to inactive results. Active and inactive are the calls of the source. How the source made its calls: active means growth percent below 10; inactive means the rest.

Assays:
Assay in all cases: NCI-60 one-dose screen, 48 h (100 = growth as untreated, 0 = no growth, -100 = all killed)
Conditions in all cases: 10 µM unless noted
[1] = tested on: SR leukemia
[2] = tested on: RPMI-8226 leukemia
[3] = tested on: OVCAR-8 ovarian
[4] = tested on: OVCAR-5 ovarian
[5] = tested on: OVCAR-4 ovarian
[6] = tested on: SK-OV-3 ovarian
[7] = tested on: IGROV1 ovarian
[8] = tested on: OVCAR-3 ovarian
[9] = tested on: NCI/ADR-RES ovarian

## CN1CC[C@@H](c2c(O)cc(O)c3c(=O)cc(-c4ccccc4Cl)oc23)[C@@H]1CO
[1]
  growth: 1.89% (active)
[2]
  growth: 3.13% (active)
[3]
  growth: 6.68% (active)
[4]
  growth: 7.25% (active)
[5]
  growth: -2.68% (active)
[6]
  growth: 5.82% (active)
[7]
  growth: 6.42% (active)
[8]
  growth: 14%
[9]
  growth: -3.1% (active)

## O=C1/C(=C\c2cccc(OCCCCCOc3ccc(Cl)cc3)c2)N=C2SCCCN12
[1]
  growth: 92.1%
[2]
  growth: 40.9%
[3]
  growth: 53%
[4]
  growth: 85.3%
[5]
  growth: 31.3%
[6]
  growth: 93.8%
[7]
  growth: 86.9%
[8]
  growth: 59.3%
[9]
  growth: 45.4%

## CC#CC(=O)N1CCC[C@H]1c1nc(-c2ccc(C(=O)Nc3ccccn3)cc2)c2c(N)nccn12
[1]
  growth: 68.3%
[2]
  growth: 79.7%
[3]
  growth: 77.8%
[4]
  growth: 78.5%
[5]
  growth: 99.5%
[6]
  growth: -0.746% (active)
[7]
  growth: 64.8%
[8]
  growth: 86.5%
[9]
  growth: 94.3%

## COC(=O)[C@@H](OC)[C@@H]1Cc2cc3cc(OC4CC(OC5CC(O)C(O)C(C)O5)C(O)C(C)O4)c(C)c(O)c3c(O)c2C(=O)[C@H]1OC1CC(OC2CC(OC3CC(C)(O)C(O)C(C)O3)C(O)C(C)O2)C(O)C(C)O1 (stereo partly specified)
[1]
  growth: 4.74% (active)
[2]
  growth: -17.5% (active)
[3]
  growth: 10.2%
[4]
  growth: 18.8%
[5]
  growth: 3.96% (active)
[6]
  growth: 21%
[7]
  growth: 28%
[8]
  growth: 6.49% (active)
[9]
  growth: 42.7%

## CCCCN1C(=O)c2cccc3c(-c4ccc5c(c4)ncn5C4CCCCC4)ccc(c23)C1=O
[1]
  growth: 91.1%
[2]
  growth: 108%
[3]
  growth: 89.9%
[4]
  growth: 98.3%
[5]
  growth: 97.6%
[6]
  growth: 92.3%
[7]
  growth: 108%
[8]
  growth: 101%
[9]
  growth: 92.5%

## NN1C(=O)CSC1=S
[1]
  growth: 98.5%
[2]
  growth: 102%
[3]
  growth: 111%
[4]
  growth: 96.8%
[5]
  growth: 105%
[6]
  growth: 98.6%
[7]
  growth: 110%
[8]
  growth: 110%
[9]
  growth: 114%

## COc1cc2nccc(Oc3ccc(NC(=O)C4(C(=O)Nc5ccc(F)cc5)CC4)cc3)c2cc1OC
[1]
  growth: 0.0186% (active)
[2]
  growth: 26.4%
[3]
  growth: 19.8%
[4]
  growth: 9.6% (active)
[5]
  growth: 26.3%
[6]
  growth: -15.1% (active)
[7]
  growth: -15.9% (active)
[8]
  growth: 41.2%
[9]
  growth: 13.8%

## CN1CCN(CCOc2cc(OC3CCOCC3)c3c(Nc4c(Cl)ccc5c4OCO5)ncnc3c2)CC1
[1]
  growth: 38.7%
[2]
  growth: 95.1%
[3]
  growth: 55.6%
[4]
  growth: 29.1%
[5]
  growth: 95.8%
[6]
  growth: -14.6% (active)
[7]
  growth: -15.6% (active)
[8]
  growth: 59.3%
[9]
  growth: 60.7%

## CN1CCC(CNc2ccc3ncc(-c4cccc(OC(F)(F)F)c4)n3n2)CC1
[1]
  growth: -19.4% (active)
[2]
  growth: -45.3% (active)
[3]
  growth: 0.791% (active)
[4]
  growth: -32.8% (active)
[5]
  growth: -1.72% (active)
[6]
  growth: -1.52% (active)
[7]
  growth: -60.4% (active)
[8]
  growth: -26.6% (active)
[9]
  growth: -4.75% (active)

## Cn1nccc1Nc1nccc(-c2ccn([C@H](CO)c3ccc(Cl)c(F)c3)c(=O)c2)n1
[1]
  growth: 112%
[2]
  growth: 113%
[3]
  growth: 104%
[4]
  growth: 46.9%
[5]
  growth: 98.8%
[6]
  growth: 119%
[7]
  growth: 82%
[8]
  growth: 115%
[9]
  growth: 89.7%

## COC1CCC(N2C(=O)CNc3ncc(-c4ccc(C(C)(C)O)nc4)nc32)CC1 (stereo unspecified)
[1]
  growth: -0.973% (active)
[2]
  growth: -2.19% (active)
[3]
  growth: 5.09% (active)
[4]
  growth: 9.72% (active)
[5]
  growth: -7.38% (active)
[6]
  growth: -27.6% (active)
[7]
  growth: -2.9% (active)
[8]
  growth: 8.66% (active)
[9]
  growth: 3.73% (active)

## COc1cc2ncnc(Oc3cccc(NC(=O)Nc4cc(C(C)(C)C(F)(F)F)on4)c3)c2cc1OC
[1]
  growth: 28.5%
[2]
  growth: 30.6%
[3]
  growth: 25.1%
[4]
  growth: 12.8%
[5]
  growth: 36.3%
[6]
  growth: -26.5% (active)
[7]
  growth: -11.1% (active)
[8]
  growth: 50.4%
[9]
  growth: 23.9%

## CC(C)NC[C@@H](C(=O)N1CCN(c2ncnc3c2[C@H](C)C[C@H]3O)CC1)c1ccc(Cl)cc1
[1]
  growth: 45.5%
[2]
  growth: 61.2%
[3]
  growth: 68.3%
[4]
  growth: 54.4%
[5]
  growth: 77.5%
[6]
  growth: -9.72% (active)
[7]
  growth: 0.674% (active)
[8]
  growth: 49.7%
[9]
  growth: 84.2%

## COc1ccc(-c2ccc3c(N4CCOC[C@@H]4C)nc(N4CCOC[C@@H]4C)nc3n2)cc1CO
[1]
  growth: 9% (active)
[2]
  growth: 4.83% (active)
[3]
  growth: -3.37% (active)
[4]
  growth: 7.09% (active)
[5]
  growth: -26% (active)
[6]
  growth: -33.7% (active)
[7]
  growth: -33.2% (active)
[8]
  growth: 13%
[9]
  growth: -1.68% (active)
